In PubChem BioAssay one finds composite z-score and z-score data, which are given here for four compounds.

Assay [1] in a line: small molecules captured by biotinylated probe aFSTL3 – biochemical, small-molecule microarray, fluorescence 635/667, stem cell growth factor project, primary screen (AID 1064).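 Further: measures binding of the biotinylated anti-FSTL3 antibody to printed compounds.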 The settings on record: higher = more signal.
Assay [2] is described as follows: binders from COS7 lysate, DM2A8 probe, primary screen, torsin A project, cell lysate, small-molecule microarray, fluorescence 635/667 (AID 1065). To be noted: higher = more signal, COS7 lysate expressing mutant human TOR1A.
Assay [3] is described as follows: small molecules captured by biotinylated probe aFGF2 – biochemical, small-molecule microarray, fluorescence 635/667, stem cell growth factor project, primary screen (AID 1067).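 Further: measures binding of biotinylated aFGF2 protein to printed compounds on slides; z-score merges feature fluorescence and signal-to-noise across triplicate slides.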 To be noted: higher = more signal.
Assay [4] can be described thus: small molecules captured by biotinylated probe aFGF10 – biochemical, small-molecule microarray, fluorescence 635/667, stem cell growth factor project, primary screen (AID 1071).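 Further: score merges 667 nm spot intensity and signal to noise from triplicate slides.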 To be noted: higher = more signal.
Assay [5] concerns the target Neurogenic locus notch homolog protein 2 (Homo sapiens) (UniProt Q04721). Description: small molecules binding Notch2 protein – biochemical, small-molecule microarray, 635 nm fluorescence, stem cell growth factors, primary screen (AID 1073). The settings on record: higher = more signal.
Assay [6] deals with Pro-neuregulin-1, membrane-bound isoform (Homo sapiens) (UniProt Q02297). As to the kind of experiment: small molecules binding neuregulin-1 protein – biochemical, small-molecule microarray, fluorescence 635/667, psychiatric disease protein project, primary screen (AID 1075).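 Further: score combines 667 nm spot fluorescence with signal to noise.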 To be noted: NRG1 binding, 635 nm fluorescence, higher = more signal.
Pro-neuregulin-1, membrane-bound isoform (Homo sapiens), sequence (Q02297 whole entry, looked up, the tested form may be a part, canonical isoform): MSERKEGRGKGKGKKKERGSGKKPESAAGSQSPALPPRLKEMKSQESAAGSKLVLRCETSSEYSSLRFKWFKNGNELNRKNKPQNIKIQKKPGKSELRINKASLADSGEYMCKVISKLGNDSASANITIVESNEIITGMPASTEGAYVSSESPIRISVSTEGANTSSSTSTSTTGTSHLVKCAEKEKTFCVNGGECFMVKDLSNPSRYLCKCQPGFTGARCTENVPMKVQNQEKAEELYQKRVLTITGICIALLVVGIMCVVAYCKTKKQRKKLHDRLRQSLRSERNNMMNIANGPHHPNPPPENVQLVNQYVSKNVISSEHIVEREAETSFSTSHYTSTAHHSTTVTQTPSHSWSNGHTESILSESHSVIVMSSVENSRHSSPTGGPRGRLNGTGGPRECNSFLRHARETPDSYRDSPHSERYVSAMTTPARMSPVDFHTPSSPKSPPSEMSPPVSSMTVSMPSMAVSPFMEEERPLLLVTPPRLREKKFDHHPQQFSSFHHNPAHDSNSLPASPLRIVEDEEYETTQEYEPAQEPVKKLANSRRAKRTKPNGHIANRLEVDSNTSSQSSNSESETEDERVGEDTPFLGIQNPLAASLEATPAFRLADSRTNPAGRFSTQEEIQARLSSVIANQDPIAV
For assay [7], the system named is Neuregulin-1 EGF-like domain. Description: small molecules binding NRG1 EGF domain – biochemical, small-molecule microarray, 635 nm fluorescence, primary screen (AID 1081).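 Further: binding of the protein to compounds printed on small-molecule microarray slides.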 To be noted: higher = more signal.
A short description of assay [8]: FRG1 expression reporter modulators in myotubes – cell-based, C2C12 myotubes, firefly/Renilla luciferase, luminescence, FRG1 inhibition for FSHD, primary screen (AID 1084). To be noted: FRG1 promoter luciferase, higher = more signal, called active from +8 up or from −8 down.
Assay [9] is described as follows: small molecules captured by biotinylated probe aFST – biochemical, small-molecule microarray, fluorescence 635/667, stem cell growth factor project, primary screen (AID 1086).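 Further: score merges 667 nm fluorescence with signal-to-noise of each printed compound spot.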 The settings on record: higher = more signal.
Assay [10] can be described thus: binders of probe aHhip on microarray, primary screen, stem cell growth factor project, biochemical, small-molecule microarray, fluorescence 635/667 (AID 1087).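 Further: score merges spot fluorescence at 667nm with spot signal to noise ratio.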 To be noted: higher = more signal.
Assay [11] deals with PRMT1 (protein arginine N-methyltransferase 1). As to the kind of experiment: small molecules binding arginine methyltransferase PRMT1 – biochemical, small-molecule microarray, 635 nm fluorescence, primary screen (AID 1088).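 Further: binding of Prmt1 protein to compounds spotted on small-molecule microarray slides.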 To be noted: higher = more signal.
Assay [12] can be described thus: growth effects on S. cerevisiae YJM789 – YJM789 clinical isolate, OD600, 24 h, basal, primary screen (AID 1089).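 Further: growth of clinical yeast isolate S. cerevisiae YJM 789 seeded 1000 cells per well; test concentration not given here.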 The settings on record: higher = more signal, called active from +8 up or from −8 down.
Assay [13] can be described thus: S. pombe growth modifiers, basal conditions – strain 972, OD600, 24 h, no modulator, primary screen (AID 1090).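 Further: basal condition with compound alone and no growth modifier present; test concentration not given here.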 The settings on record: S. pombe 972 growth, higher = more signal, called active from +8 up or from −8 down.
A short description of assay [14]: budding yeast growth modifiers under rapamycin – strain BY4716, OD600, 96 h, primary screen (AID 1091). Further: test concentration not given here. The settings on record: S. cerevisiae BY4716 + rapamycin, higher = more signal, called active from +8 up or from −8 down.
Assay [15] deals with Torsin-1A-interacting protein 2 (Homo sapiens) (UniProt Q8NFQ8). As to the kind of experiment: small molecules binding lysate-expressed LULL1 – cell lysate, human LULL1 lysate, 635/667 nm fluorescence, primary screen (AID 1092).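 Further: score merges per-feature 667 nm fluorescence with signal-to-noise.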 To be noted: small-molecule microarray, hLULL1 lysate binding, 635 nm fluorescence; higher = more signal.
Torsin-1A-interacting protein 2 (Homo sapiens), sequence (Q8NFQ8 whole entry, looked up): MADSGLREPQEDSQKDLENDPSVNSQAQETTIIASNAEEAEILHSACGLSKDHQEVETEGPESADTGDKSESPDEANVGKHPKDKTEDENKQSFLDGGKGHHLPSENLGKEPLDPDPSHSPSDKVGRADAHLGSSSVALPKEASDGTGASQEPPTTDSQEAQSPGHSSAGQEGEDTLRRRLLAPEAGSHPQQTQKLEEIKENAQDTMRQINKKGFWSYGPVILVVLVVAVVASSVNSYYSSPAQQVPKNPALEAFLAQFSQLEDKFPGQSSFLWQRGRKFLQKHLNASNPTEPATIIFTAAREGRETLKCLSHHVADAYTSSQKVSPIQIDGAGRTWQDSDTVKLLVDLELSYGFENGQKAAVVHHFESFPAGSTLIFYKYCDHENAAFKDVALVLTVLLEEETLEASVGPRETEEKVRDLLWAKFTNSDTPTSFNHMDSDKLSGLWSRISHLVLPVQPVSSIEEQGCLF
A short description of assay [16]: optical density change of DRC41 E. coli – strain DRC41, OD650, 24 h, E. coli filamentation project, primary screen (AID 1093).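 Further: MC1000 strain lacking acrAB efflux and sulA so SOS filamentation is blocked; test concentration not given here.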 To be noted: E. coli DRC41 growth, higher = more signal, called active from +8 up or from −8 down.
Assay [17] is described as follows: probe aLefty2 binding to arrayed compounds – biochemical, biotinylated probe, 635/667 nm fluorescence, primary screen (AID 1094).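 Further: score merges spot fluorescence near 667 nm with spot signal-to-noise ratio.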 To be noted: small-molecule microarray, higher = more signal.
The subject of assay [18] is Noggin (protein binding on small-molecule microarray). As to the kind of experiment: small molecules binding Noggin protein – biochemical, 635/667 nm fluorescence, primary screen (AID 1095).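 Further: score merges 667 nm feature fluorescence with signal to noise over triplicate slides.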 To be noted: 635 nm fluorescence, higher = more signal.
For assay [19], the target named is Neurogenic locus notch homolog protein 3 (Homo sapiens) (UniProt Q9UM47). As to the kind of experiment: small molecules binding NOTCH3 protein – biochemical, 635/667 nm fluorescence, primary screen (AID 1096). The settings on record: small-molecule microarray, 635 nm fluorescence, higher = more signal.
A short description of assay [20]: probe aEGFR binding to arrayed compounds – biochemical, biotinylated probe, 635/667 nm fluorescence, primary screen (AID 1097).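 Further: probe is a biotinylated anti-EGFR antibody binding compounds printed on slides; score combines fluorescence near 667 nm and signal to noise of each spot.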 To be noted: small-molecule microarray, higher = more signal.

“And” between values parts separate entries of the source, which are not always exact repeats. Identical values can stand only once. The source made the active and inactive calls.

Neurogenic locus notch homolog protein 2 (Homo sapiens), sequence (Q04721 whole entry, looked up, canonical isoform): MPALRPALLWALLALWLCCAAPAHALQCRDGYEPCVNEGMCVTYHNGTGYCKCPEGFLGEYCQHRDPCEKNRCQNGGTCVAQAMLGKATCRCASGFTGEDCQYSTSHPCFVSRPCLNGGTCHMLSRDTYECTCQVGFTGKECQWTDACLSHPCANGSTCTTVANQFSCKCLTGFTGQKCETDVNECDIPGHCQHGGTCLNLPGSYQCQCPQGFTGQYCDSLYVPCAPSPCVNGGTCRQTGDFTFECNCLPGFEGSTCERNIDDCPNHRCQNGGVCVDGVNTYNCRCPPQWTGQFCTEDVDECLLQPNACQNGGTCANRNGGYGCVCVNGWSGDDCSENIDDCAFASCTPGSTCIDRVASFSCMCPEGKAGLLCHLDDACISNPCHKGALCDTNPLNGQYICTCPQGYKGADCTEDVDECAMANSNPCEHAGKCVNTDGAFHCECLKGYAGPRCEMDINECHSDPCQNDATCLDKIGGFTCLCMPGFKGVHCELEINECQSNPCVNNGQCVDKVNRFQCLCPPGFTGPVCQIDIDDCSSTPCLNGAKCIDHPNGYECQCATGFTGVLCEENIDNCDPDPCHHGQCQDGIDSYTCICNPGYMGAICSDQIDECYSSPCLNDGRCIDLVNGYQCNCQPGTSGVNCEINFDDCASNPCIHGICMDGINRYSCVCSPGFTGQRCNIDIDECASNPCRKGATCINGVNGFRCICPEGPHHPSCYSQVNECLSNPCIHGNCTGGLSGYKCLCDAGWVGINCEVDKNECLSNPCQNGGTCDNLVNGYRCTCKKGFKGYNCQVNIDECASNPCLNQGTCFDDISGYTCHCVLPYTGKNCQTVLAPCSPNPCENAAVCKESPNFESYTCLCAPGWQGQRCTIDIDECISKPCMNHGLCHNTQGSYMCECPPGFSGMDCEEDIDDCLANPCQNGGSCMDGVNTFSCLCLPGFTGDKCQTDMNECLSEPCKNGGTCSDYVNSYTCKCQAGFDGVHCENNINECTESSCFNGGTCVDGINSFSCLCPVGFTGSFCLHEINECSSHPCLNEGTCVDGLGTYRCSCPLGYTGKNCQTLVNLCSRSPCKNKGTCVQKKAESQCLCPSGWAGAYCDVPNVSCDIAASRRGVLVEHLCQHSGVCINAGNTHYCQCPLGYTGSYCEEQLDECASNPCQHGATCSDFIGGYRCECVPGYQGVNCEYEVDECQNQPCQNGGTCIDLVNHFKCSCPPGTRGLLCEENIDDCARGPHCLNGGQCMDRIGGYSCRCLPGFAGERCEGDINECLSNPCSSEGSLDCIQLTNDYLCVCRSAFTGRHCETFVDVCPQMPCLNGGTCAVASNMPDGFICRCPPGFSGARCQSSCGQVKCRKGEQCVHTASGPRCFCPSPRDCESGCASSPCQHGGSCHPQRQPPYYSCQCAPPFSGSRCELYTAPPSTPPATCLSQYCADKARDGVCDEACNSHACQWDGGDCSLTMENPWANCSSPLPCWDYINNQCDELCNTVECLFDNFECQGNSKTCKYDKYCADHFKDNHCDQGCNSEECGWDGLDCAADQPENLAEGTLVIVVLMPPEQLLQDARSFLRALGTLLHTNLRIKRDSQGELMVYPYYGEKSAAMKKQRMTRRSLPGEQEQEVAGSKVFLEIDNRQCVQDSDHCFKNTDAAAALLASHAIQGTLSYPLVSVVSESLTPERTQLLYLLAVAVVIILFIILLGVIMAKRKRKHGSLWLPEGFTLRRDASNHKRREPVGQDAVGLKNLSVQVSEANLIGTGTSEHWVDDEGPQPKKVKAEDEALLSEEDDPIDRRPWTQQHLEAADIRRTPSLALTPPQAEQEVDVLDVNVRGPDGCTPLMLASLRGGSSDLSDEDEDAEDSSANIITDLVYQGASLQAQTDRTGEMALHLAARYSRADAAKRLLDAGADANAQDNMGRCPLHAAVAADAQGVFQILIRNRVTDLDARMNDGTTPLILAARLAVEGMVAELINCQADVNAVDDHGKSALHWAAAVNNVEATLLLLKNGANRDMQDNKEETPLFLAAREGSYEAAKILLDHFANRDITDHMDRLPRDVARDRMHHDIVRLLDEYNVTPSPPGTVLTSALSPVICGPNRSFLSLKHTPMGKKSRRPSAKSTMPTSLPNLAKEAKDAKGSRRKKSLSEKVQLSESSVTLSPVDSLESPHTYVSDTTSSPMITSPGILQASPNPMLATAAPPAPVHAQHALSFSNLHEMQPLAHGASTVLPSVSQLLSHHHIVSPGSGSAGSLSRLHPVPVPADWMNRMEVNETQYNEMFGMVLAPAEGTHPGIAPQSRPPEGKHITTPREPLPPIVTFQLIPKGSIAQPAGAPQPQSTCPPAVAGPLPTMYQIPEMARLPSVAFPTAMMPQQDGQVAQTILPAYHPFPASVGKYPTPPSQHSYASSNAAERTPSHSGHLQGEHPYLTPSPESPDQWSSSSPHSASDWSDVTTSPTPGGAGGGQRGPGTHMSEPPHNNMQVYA

Regarding `C=CC[C@@H](O)c1ccc(O)c2ccccc12`, the composite z-score in assay [1] is 0.16 and -0.247; in assay [2], 0.571 and 0.234; in assay [3], -0.0422 and -0.0676; in assay [4], 0.184 and 0.262; in [5] it was 0.116 and 0.328; in assay [6], 0.66 and 0.282. Moreover, the composite z-score in assay [7] was 1.18 and 1.26; in assay [9], 0.42 and 0.0926; in [10], 0.72 and -0.0237; in [11], 1.57 and 1.49; in [15], 1.01 and 0.0783; in [17], -0.0511 and -0.0812. Besides, the composite z-score was 1.1 and 0.869 in [18]; 1.11 and 1.1 in assay [19]; 0.0153 and -0.0531 in assay [20]. For the same compound, the z-score in assay [8] was 0.0604 (inactive) and 1.27 (inactive); in assay [12], -22 (active) and -23.3 (active); in assay [13], -20 (active) and -20.4 (active); in assay [14], 6.56 (inactive) and 5.68 (inactive); in assay [16], 1.92 (inactive) and 0.416 (inactive).
In the case of `C=C[C@H](OC)[C@@H](O)c1ccc(OCCO)cc1`, the composite z-score in assay [1] is 1.29 and 1.32; in [2], -0.768 and -0.833; in assay [3] it was -0.219 and -0.121; in [4], -1.19 and -0.295; in [5], -1.86 and -1.69; in [6], -0.102 and -0.296. Moreover, the composite z-score in [7] is 0.604 and 0.0642; in assay [9] it was -1.29 and -0.821; in [10] it was -0.405 and -0.268; in assay [11], -0.801 and -0.822; in assay [15], -0.517 and -0.64; in assay [17] it was -0.242 and -0.0736. The composite z-score in assay [18] is -2.2 and -1.82; in assay [19], -1.56 and -0.724; in [20] it was -0.313 and -0.314. In addition, the z-score is 0.298 (inactive) and 0.277 (inactive) in assay [8]; -0.146 (inactive) and 0.665 (inactive) in assay [12]; 0.363 (inactive) and -0.412 (inactive) in [13]; 0.573 (inactive) and 0.329 (inactive) in assay [14]; -0.0467 (inactive) and 0.606 (inactive) in [16].
For `C=CCN(CCCC)C(=O)C(c1cccs1)N(C(=O)/C=C\C(=O)O)c1ccc(CCO)cc1` (stereo not given), the composite z-score was 0.655 and 1.21 in assay [1]; 0.005 and 0.531 in assay [2]; -0.0493 and -0.166 in [3]; 0.115 and -1.62 in assay [4]; -1.83 and -2.34 in [5]; 0.863 and -0.409 in [6]. For the same compound, the composite z-score in assay [7] is 0.867 and -0.0384; in assay [9], -0.498 and -1.07; in assay [10], -0.137 and -0.296; in assay [11], -1.13 and -0.631; in assay [15], 0.413 and 0.484; in assay [17] it was 0.0113 and -0.145. The composite z-score in assay [18] is -2.58 and -3.71; in assay [19], -1.26 and -0.946; in assay [20], -0.315 and -0.346. Moreover, the z-score in assay [8] was 1.61 (inactive) and 1.37 (inactive); in [12], -0.924 (inactive) and 0.0434 (inactive); in assay [13], -0.13 (inactive) and -0.354 (inactive); in [14], 0.161 (inactive) and 0.541 (inactive); in [16] it was 0.0144 (inactive) and -0.312 (inactive).
Turning to `O=C1[C@H]2[C@H]3[C@H](O)[C@H](O)CC(=NOCc4ccccc4)[C@H]3CC[C@H]2C(=O)N1Cc1ccccc1`, the composite z-score was -0.51 in assay [1]; 0.887 in assay [2]; -0.109 in assay [3]; 0.186 in assay [4]; 0.189 in [5]; -0.226 in assay [6]. Further, the composite z-score was -0.263 in [7]; 0.223 in assay [9]; -0.274 in assay [10]; -1 in assay [11]; -0.336 in assay [15]; -0.234 in assay [17]. Also, the composite z-score in assay [18] is 0.439; in assay [19], 0.273; in assay [20], -0.126. Besides, the z-score in [8] was 0.224 (inactive); in assay [12] it was -2.04 (inactive); in assay [13], -2.07 (inactive); in [14], -1.04 (inactive); in [16], 0.582 (inactive).
